PubChem BioAssay AID485344 (National Center for Advancing Translational Sciences (NCATS), 2010)
Among all 340,000 compounds or so, about 6,900 (2%) were called active. Cut-off read from the data, not from the text of the source: active = inhibition above about 30%; inactive = below that, where a call was filed. What follows is part of a selection rich in actives, with near analogues and random picks from the rest.

What follows are molecules tested against D(2) dopamine receptor (Homo sapiens) (UniProt P14416) (assay: HTS Assay for Allosteric Antagonists of the Human D2 Dopamine Receptor: Primary Screen for Antagonists). Conditions: HEK293 TREx D2 cells, calcium flux, dopamine EC80; at 10 µM; hits give high values.
Excerpt: NIH Chemical Genomics Center [NCGC] NIH Molecular Libraries Probe Centers Network [MLPCN] MLPCN Grant: NS064831-01 Assay Submitter (PI): David Sibley Dopamine receptors (DARs) are involved in the etiology and/or therapy of a number of neuropsychiatric and endocrine disorders. For instance, all receptor-based antiparkinsonian drugs work via stimulating the D2 DAR subtype whereas all FDA-approved antipsychotic agents are antagonists of this receptor. […] There are three different types of allosteric modulators that we are seeking, two of which will stimulate or augment receptor signaling, allosteric agonists and potentiators, while the third, allosteric antagonists, will attenuate receptor signaling. The present primary screening assay measures compound antagonism after an EC80 addition of dopamine by tracking calcium flux in a […], inducible Hek293 Trex D2 cell line.
Freshly passaged cells are plated in 1536 well black, clear bottom plates at a density of 4000 cells/well in 3 ul of complete media containing 1x tetracycline inducer. After an overnight incubation at 30 C in 5% CO2, cells are loaded with 2 ul of the no wash Calcium Assay Kit (ABD Bioquest) and incubated at room temperature for 30 to 90 minutes. Agonist read: A 10 cycle (1 second/cycle) baseline measurement is taken and then the FDSS online 1536 pintool delivers 23 nl of compound library (as well as dopamine controls) to the plate. The plate is measured for kinetically at 1 cycle/sec for 180 seconds. Following the 180 second read, 1 ul of an EC80 (negative modulation assay) is delivered by an onboard pipette head. Measurements are taken kinetically for an additional 180 seconds.
Note: 0% is about no effect.

Sequence of D(2) dopamine receptor (Homo sapiens) (P14416 whole entry, looked up): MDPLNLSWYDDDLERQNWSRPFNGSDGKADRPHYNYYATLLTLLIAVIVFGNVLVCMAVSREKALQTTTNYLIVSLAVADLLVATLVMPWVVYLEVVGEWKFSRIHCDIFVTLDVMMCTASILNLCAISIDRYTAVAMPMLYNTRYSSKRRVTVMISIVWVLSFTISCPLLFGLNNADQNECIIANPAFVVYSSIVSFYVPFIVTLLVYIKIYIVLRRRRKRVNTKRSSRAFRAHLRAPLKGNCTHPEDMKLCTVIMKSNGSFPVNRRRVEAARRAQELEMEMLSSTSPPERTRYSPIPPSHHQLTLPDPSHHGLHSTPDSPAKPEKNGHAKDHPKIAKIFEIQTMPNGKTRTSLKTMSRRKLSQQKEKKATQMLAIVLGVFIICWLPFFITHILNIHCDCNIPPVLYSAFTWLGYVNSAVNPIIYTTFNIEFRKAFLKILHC

inhibition, active:
COc1c(O)cc2oc(-c3ccc(O)c(O)c3)cc(=O)c2c1O 36.2%
CNCC(O)c1ccc(O)c(O)c1 (stereo unspecified) 84.7%
Cc1ccc(-n2nc(C)c(/C=N/NC(=O)c3cccs3)c2Cl)cc1 32.5%
O=C(N[C@@H](Cc1ccccc1)C(=O)OCc1ccccc1)c1nc[nH]c1C(=O)NC1CCNCC1 76.1%
OCC1(Cc2ccccc2)CCN(Cc2cc3ccccc3o2)CC1 94.6%
COc1cc2[nH]c(=O)n(Cc3ccc(C(=O)NC4CCN(Cc5ccccc5)CC4)cc3)c(=O)c2cc1OC 90.8%
Oc1c(CN2CCN(c3ccc(F)cc3)CC2)cc(Cl)c2cccnc12 49.1%
Cn1c(C(=O)NCCCN2CCN(c3cccc(Cl)c3)CC2)cc2c(=O)n(C)c3ccccc3c21 95.2%
Clc1ccc(C[n+]2cc(-c3ccc(Cl)cc3)n3c2CCC3)cc1 44.4%
Nc1nnc(SCCN2C(=O)c3ccccc3S2(=O)=O)s1 49.1%
CC(C)(C)C(=O)c1cnc(Nc2ccccc2)s1 32.1%
CCOc1ccccc1/C=c1\sc2nc(-c3ccco3)nn2c1=O 33.5%
CCOC(=O)Nc1ccc(NC(=O)OCC)cc1 38.8%
CN1CCN(CCCCOc2ccccc2-c2ccccc2)CC1 69.9%
CC(CCc1ccc(O)cc1)NCc1ccc(Cl)cc1Cl (stereo unspecified) 57%
CC(Oc1ccccc1)C(=O)Nc1c2c(nn1-c1ccccc1)CS(=O)C2 (stereo unspecified) 30.2%
COc1cc(NC(=O)NCC2CCN(Cc3ccc(C)cc3)CC2)cc(OC)c1OC 33.3%
Cc1ccccc1-c1cc(C(=O)NCc2cccs2)n(CC2CC(c3cccnc3)=NO2)n1 (stereo unspecified) 37.9%

inhibition, inactive:
Cc1sc2nc(COC(=O)C(NC(=O)c3ccc(Cl)cc3Cl)C(C)C)[nH]c(=O)c2c1C (stereo unspecified) 4.89%
O=C(O)c1cc(S(=O)(=O)Nc2ccc3cn[nH]c3c2)ccc1Br -28.4%
O=C(CCNS(=O)(=O)c1ccccc1C(F)(F)F)Nc1ccncc1 -6.21%
Cc1c(C(C)CCCO)oc(=O)c2c1Oc1c(C)c(C(C)C[C@@H](C)O)oc(=O)c1C2 (stereo partly specified) 17%
CN(C(=O)CSc1nnc(C2CC2)n1C)C1CCCc2ccccc21 (stereo unspecified) -0.606%
O=C(O[C@H]1[C@H](Cc2ccccc2)NS(=O)(=O)[C@H]2C[C@@H]3C=C[C@]12O3)c1ccc([N+](=O)[O-])cc1 19.3%
O=C(CN1C(=O)NC2(CCCCC2)C1=O)N1CCN(C(=O)c2cccs2)CC1 -4.48%
Cc1cc(C)n2nc(C(=O)OCC(=O)N(CCC#N)c3ccc(F)cc3)nc2n1 -5.33%
CN(Cc1ccccc1Cl)C(=O)C1CCC(=O)N(CCc2cccc(F)c2)C1 (stereo unspecified) -0.289%
Cc1c(NC(=O)CSc2nnc(-c3cccnc3)n2N)c(=O)n(-c2ccccc2)n1C 7.44%
CC1CCN(C(=O)COC(=O)c2cc(=O)[nH]c3ccccc23)CC1 -0.452%
CC(=O)c1c(C)[nH]c(C(=O)OCC(=O)Nc2c(C)cccc2C)c1C -33.4%
CCc1ccccc1NC(=O)CN(C)C(=O)c1cc(C2CC2)nn1-c1ccccc1 2.39%
NC(=O)NC(=O)C(OC(=O)CCNS(=O)(=O)c1ccccc1)c1ccccc1 (stereo unspecified) 12.6%
COC(=O)Cc1ccc(OCC(=O)NC2CCCC2)cc1 0.938%
Cc1ccccc1NC(=O)Cc1nc(COC(=O)c2cccnc2Cl)cs1 6.55%
O=C(OCC(=O)N1CCN(C(=O)c2ccco2)CC1)c1ccc(Cl)c(Cl)c1 20.1%
COC(=O)[C@]1(S(=O)(=O)c2ccccc2)C[C@@H]2ON=C(c3ccc(OC)cc3)[C@@H]2C1 -8.41%
Cc1ccc(NC(=O)C(c2ccccc2)N2CCN(C(=O)c3ccco3)CC2)cc1 (stereo unspecified) -0.875%
COC(c1ccccc1)c1nnc(CCC(=O)N2CCN(CCOc3ccccc3)CC2)o1 (stereo unspecified) -8.4%
CC(=O)N1c2ccc(S(=O)(=O)NCCC(=O)N(C)C3CCCCC3)cc2CC1C (stereo unspecified) -4.33%
O=C(NCCC1CCCCN1S(=O)(=O)c1cccs1)C(=O)Nc1ccc(F)cc1F (stereo unspecified) 7.7%
COc1cccc(CNC(=O)CCC2CCCN(C(=O)c3ccc(F)c(Cl)c3)C2)c1 (stereo unspecified) 7.84%
O=C(c1cc(-c2ccco2)nc2ccccc12)N(Cc1nnc(-c2ccc(Cl)cc2)o1)C1CC1 -3.48%
CCCCn1c(N)c(N(CCC(C)C)C(=O)c2ccc(COc3ccccc3)o2)c(=O)[nH]c1=O -9.11%
CC(C)CN(C(=O)CSc1ncnc2sccc12)C1CCS(=O)(=O)C1 (stereo unspecified) 6.11%
Cn1nnnc1SCC(=O)Nc1nc2ccccc2s1 5.01%
Cc1cccc2c1N(CC(=O)OC(C)C)C(=O)C2=O 0.945%
S=C(NCCCc1ccccc1)Nc1ccc(Br)cc1 3.8%
C/C=C/c1ccc(OCC(O)CN2CCCCCCC2)c(OC)c1 (stereo unspecified) -10.5%
Cc1ccccc1C(OCC(O)CN1CCCCC1CCO)c1ccccc1 (stereo unspecified) -4.51%
Cc1ccc(NC(=S)N(Cc2ccco2)C(C)c2cccs2)cc1 (stereo unspecified) -6.52%
N#Cc1ccc(CN2CCN(CC(=O)Nc3ccccc3C(=O)NC3CC3)CC2)cc1 4.29%
CCc1cccc(C)c1NC(=O)COC(=O)CC1CCCC1 -13.9%
CCOC(=O)CSc1nnc(-c2ccco2)n1C 25.3%
CC(=O)c1ccc(NC(=O)C2CC(=O)Nc3nc4ccccc4n32)cc1 (stereo unspecified) -1.67%
NS(=O)(=O)c1ccc(NC(=O)COC(=O)c2cc3ccccc3oc2=O)cc1 -18.7%
Cc1c(C)c2ccc(OCC(=O)N3CCC(C(=O)O)CC3)c(C)c2oc1=O 2.01%
O=C(c1ccc(Cl)c(S(=O)(=O)N2CCCCCC2)c1)N1CCN(c2ccc(O)cc2)CC1 4.16%
O=C(Nc1ccc(S(=O)(=O)N2CCOCC2)cc1)c1ccc2ncsc2c1 16.7%
CC(=O)Nc1ccc(S(=O)(=O)N2CCn3cccc3C2C)cc1 (stereo unspecified) 2.61%
O=C(CSc1ccccc1)Nc1cccc(S(=O)(=O)N2CCOCC2)c1 12.8%
O=S(=O)(c1ccc(SCc2ccccc2)nc1)N1CCCCCC1 -5.53%
CC(C)(C)OC(=O)NCCCCCNC(=O)c1nc[nH]c1C(=O)NCc1ccccc1 7.02%
O=C(CCc1ccccc1)NNC(=O)c1ccc(Br)cc1 -5.25%
O=C(Nc1ccccn1)C1CCN(S(=O)(=O)c2ccc3c(c2)OCCO3)CC1 -2.31%
CN(C(=O)Cn1nnc(-c2ccc(F)cc2)n1)C1CCS(=O)(=O)C1 (stereo unspecified) 9.49%
COc1cc(CNCc2cccs2)cc(Br)c1OC -4.22%
Cc1cc(C(=O)OCC(=O)Nc2ccccc2Cl)c(C)o1 3.84%
O=C(c1cn(-c2ccccc2)nc1-c1cccnc1)N1CCN(S(=O)(=O)c2ccccc2F)CC1 17.6%
CC1CN(CC(=O)NC(C)c2ccccc2)CC(C)O1 (stereo unspecified) 5.75%
CCOc1ccc(CCNC(=O)CN2C(=O)NC3(CCc4ccccc43)C2=O)cc1OCC (stereo unspecified) 1.52%
CN(C)S(=O)(=O)c1cccc(NC(=O)COc2ccc3ccccc3c2)c1 7.96%
Cc1ccc(NC(=O)Cn2c(C)csc2=O)cc1 -14.9%
Cc1ccc(C)c(S(=O)(=O)Nc2cccc(-n3cnnn3)c2)c1 4.04%
CS(=O)(=O)c1ccc2nc(NC(=O)C3C4C=CC(C4)C3C(=O)O)sc2c1 (stereo unspecified) -4.77%
Cc1ccccc1NC(=O)COc1cccc2c1CCNC2=O -0.505%
COc1ccc(Cl)cc1NC(=O)CN(C)C(=O)c1ccc2n[nH]nc2c1 -5.47%
CC(C)(C)OC(=O)NCCCCCNC(=O)c1[nH]cnc1C(=O)Nc1nccs1 -7.74%
Cc1ccc2nc(SCC(=O)N3CC(C)OC(C)C3)nc(=O)n2c1 (stereo unspecified) -3.68%
COc1cccc(CNS(=O)(=O)c2ccc3c(c2)CC(C)N3C(C)=O)c1 (stereo unspecified) -5.54%
Cc1ccc(C(=O)OCC(=O)N2CC(C)CC(C)C2)cc1S(=O)(=O)N1CCCCC1 (stereo unspecified) 19.3%
Cc1ccc(S(=O)(=O)N2[C@@H](c3cccc(Cl)c3)C(C(=O)O)=CC[C@H]2c2ccc(Cl)c(Cl)c2)cc1 -1.92%
CCCCN(C)c1ccc([N+](=O)[O-])cc1 -0.645%
COc1ccc(-c2cc(C(=O)NCCCn3ccnc3)no2)cc1 3.91%
COc1ccc(N2CCN(C(=O)CCNC(=O)c3ccc(Br)cc3)CC2)cc1 -5.34%
CCN(C(=O)CSc1nc2ccccc2n1CC)C1CCS(=O)(=O)C1 (stereo unspecified) 8.24%
CCCCSc1nc2ccccc2[nH]1 22.4%
COc1ccccc1CNC(=O)COC(=O)CNS(=O)(=O)c1ccc(NC(C)=O)cc1 4.15%
O=C(CSc1ccccc1)Nc1cccc(S(=O)(=O)N2CCCCC2)c1 0.706%
CCCCN(C(=O)C1CCC1)c1c(N)n(Cc2ccccc2)c(=O)[nH]c1=O -6.33%
C=C1CCC(N(O)c2cc(C)on2)C(=C)CCC2C1CC2(C)C (stereo unspecified) -0.609%
CCN(C(=O)COC(=O)C1CCN(S(=O)(=O)c2ccc(C)c(C)c2)CC1)C1CCS(=O)(=O)C1 (stereo unspecified) 10.6%
